Assay results from PubChem BioAssay AID1159580 (chemical genetic matrix, 2015).
Hit rate of the full screen: of about 5,500 compounds, about 2,000 (36%) were called active. About 18% were inconclusive and are not listed. Rule as the data show it: active = normalized growth mostly below about 0.91 (no sharp cut-off); inconclusive = no clear call, values can overlap the other calls; inactive = mostly above about 0.92. This is one part of the list.

Assay: chemical genetic growth profiling, strain panel (AID 1159580);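 also: tested at 20 µM; growth read once vehicle control cultures reached saturation at 30 °C; 1 = growth at the plate median or of vehicle wells; lower values mean less growth of the strain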
Details: S. cerevisiae deletion strains, growth OD

Measured: normalized growth

N[C@@H](CC(=O)N1CCn2c(nnc2C(F)(F)F)C1)Cc1cc(F)c(F)cc1F
inactive: locus YAL021C, strain ccr4, hits give low values 0.992 | locus YAL026C, strain drs2, hits give low values 0.97 | locus YAL030W, strain snc1, hits give low values 0.985 | locus YBL061C, strain skt5, hits give low values 0.985 | locus YBR009C, strain hhf1, hits give low values 0.949 | locus YBR023C, strain chs3, hits give low values 0.993 | locus YBR171W, strain sec66, hits give low values 0.992 | locus YBR231C, strain swc5, hits give low values 0.995 | locus YBR279W, strain paf1, hits give low values 0.988 | locus YCL011C, strain gbp2, hits give low values 0.982 | locus YCL016C, strain dcc1, hits give low values 0.992 | locus YCL061C, strain MRC1, hits give low values 0.987 | locus YCL069W, strain vba3, hits give low values 0.984 | locus YCR088W, strain abp1, hits give low values 0.984 | locus YDL005C, strain med2, hits give low values 0.983 | locus YDL040C, strain nat1, hits give low values 0.992 | locus YDR001C, strain nth1, hits give low values 0.985 | locus YDR069C, strain doa4, hits give low values 0.971 | locus YDR137W, strain rgp1, hits give low values 1.01 | locus YDR159W, strain sac3, hits give low values 0.952 | locus YDR195W, strain ref2 0.941 | locus YDR297W, strain sur2, hits give low values 0.978 | locus YDR334W, strain swr1, hits give low values 0.982 | locus YDR335W, strain msn5, hits give low values 0.991 | locus YDR392W, strain spt3, hits give low values 0.887 | locus YEL003W, strain gim4, hits give low values 0.966 | locus YEL037C, strain rad23, hits give low values 0.983 | locus YEL061C, strain CIN8 (second series), hits give low values 0.983 | locus YER015W, strain faa2, hits give low values 0.978 | locus YER016W, strain bim1, hits give low values 0.995 | locus YER111C, strain swi4, hits give low values 0.988 | locus YER155C, strain BEM2 (second series), hits give low values 0.966 | locus YFR010W, strain ubp6, hits give low values 0.975 | locus YGL167C, strain pmr1, hits give low values 0.964 | locus YGL173C, strain kem1, hits give low values 0.985 | locus YGL227W, strain vid30, hits give low values 0.967 | locus YGL240W, strain doc1, hits give low values 0.981 | locus YGL253W, strain hxk2, hits give low values 0.996 | locus YHR013C, strain ard1, hits give low values 0.944 | locus YHR027C, strain rpn1, hits give low values 0.985 | locus YHR030C, strain SLT2, hits give low values 1.03 | locus YHR079C, strain IRE1, hits give low values 0.985 | locus YHR142W, strain chs7, hits give low values 1.01 | locus YJL092W, strain hpr5, hits give low values 0.989 | locus YJL095W, strain BCK1 (second series), hits give low values 0.993 | locus YJL095W, strain BCK1, hits give low values 0.96 | locus YJL115W, strain asf1, hits give low values 0.984 | locus YJL129C, strain trk1, hits give low values 1.01 | locus YJL154C, strain vps35, hits give low values 0.987 | locus YJL164C, strain tpk1, hits give low values 1 | locus YJL166W, strain qcr8, hits give low values 0.993 | locus YJL187C, strain SWE1, hits give low values 0.98 | locus YJR066W, strain TOR1, hits give low values 0.928 | locus YKL160W, strain elf1, hits give low values 1.01 | locus YKR026C, strain gcn3, hits give low values 0.972 | locus YKR091W, strain srl3, hits give low values 0.955 | locus YLL001W, strain dnm1, hits give low values 0.992 | locus YLL026W, hits give low values 0.995 | locus YLL041C, strain sdh2, hits give low values 0.994 | locus YLR027C, strain aat2, hits give low values 0.988 | locus YLR113W, strain HOG1, hits give low values 0.978 | locus YLR221C, strain rsa3, hits give low values 0.989 | locus YLR258W, strain gsy2, hits give low values 0.979 | locus YLR262C, strain YPT6 (second series), hits give low values 1 | locus YLR320W, strain mms22, hits give low values 0.998 | locus YLR342W, strain FKS1, hits give low values 0.958 | locus YLR357W, strain rsc2, hits give low values 0.989 | locus YLR370C, strain arc18, hits give low values 0.977 | locus YLR384C, strain iki3, hits give low values 0.969 | locus YML120C, strain ndi1, hits give low values 0.988 | locus YMR058W, strain fet3, hits give low values 0.977 | locus YMR125W, strain sto1, hits give low values 0.974 | locus YMR129W, hits give low values 0.984 | locus YMR205C, strain PFK2, hits give low values 0.96 | locus YMR231W, strain pep5, hits give low values 0.977 | locus YNL071W, strain lat1, hits give low values 0.979 | locus YNL183C, strain NPR1, hits give low values 0.898 | locus YNL209W, strain ssb2, hits give low values 0.986 | locus YNL248C, strain rpa49, hits give low values 1.01 | locus YNL322C, strain KRE1 (second series), hits give low values 0.975 | locus YNR049C, strain mso1, hits give low values 0.98 | locus YOR001W, strain rrp6, hits give low values 1.01 | locus YOR070C, strain gyp1, hits give low values 0.995 | locus YOR080W, strain dia2, hits give low values 0.976 | locus YOR083W, strain WHI5, hits give low values 1.01 | locus YOR106W, strain vam3, hits give low values 0.994 | locus YOR231W, strain MKK1, hits give low values 0.975 | locus YOR265W, strain rbl2, hits give low values 0.993 | locus YOR270C, strain vph1, hits give low values 0.984 | locus YOR290C, strain snf2, hits give low values 0.903 | locus YPL051W, strain arl3, hits give low values 1.01 | locus YPL078C, strain atp4, hits give low values 0.992 | locus YPL106C, strain sse1, hits give low values 0.976 | locus YPL240C, strain hsp82, hits give low values 0.965 | locus YPL256C, strain CLN2, hits give low values 0.981
